Test results published in PubChem BioAssay.
Active and inactive are the calls of the source. Unless noted, no rule for the calls is given here.

Columns and labels:
[1] = tested on: Wnt5a (protein binding on small-molecule microarray); test: Wnt5a binders on small-molecule microarray, primary screen, biophysical, 635/667 nm fluorescence (AID 1142); conditions: 635 nm fluorescence, higher = more signal;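 also: fluorescence read at 667 nm with signal to noise per printed feature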
[2] = cell viability in Huh7 cells, primary screen, cytotoxicity control for HCV replication inhibitor project, CellTiter-Glo luminescence, basal, 48 h (AID 1143); conditions: Huh7 HCV replicon, higher = more signal, called active from +8 up or from −8 down;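 also: Huh7 hepatoma cells carrying a hepatitis C replication reporter with no stimulus; test concentration not given here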
[3] = P. aeruginosa biofilm formation inhibitors, primary screen, PAO1 strain, BacTiter-Glo luminescence, LB-PBS (AID 1144); conditions: 12 h, higher = more signal
[4] = CREB reporter modulators without forskolin, primary screen, cell-based, PC12, CRE-LacZ reporter, unstimulated (AID 1145); conditions: no forskolin, luminescence, 4.5 h, higher = more signal, called active from +8 up or from −8 down
[5] = CREB reporter modulators under forskolin, primary screen, cell-based, PC12, CRE-LacZ reporter, forskolin-stimulated (AID 1146); conditions: luminescence, 4.5 h, higher = more signal, called active from +8 up or from −8 down;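 also: PC12 cells with 6xCRE LacZ reporter stimulated by forskolin 10 µM; beta-galactosidase reporter signal reflecting CREB driven transcription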
[6] = target: Streptavidin (Streptomyces avidinii) (UniProt P22629); test: streptavidin binders on small-molecule microarray, primary screen, artefact control for SMM compound annotation, biophysical, 635/667 nm fluorescence (AID 1147); conditions: streptavidin binding, higher = more signal;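 also: signal reflects streptavidin binding to arrayed compounds as a control protein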
[7] = small-molecule binders of probe aInhba, primary screen, biochemical, small-molecule microarray, 635/667 nm fluorescence (AID 1148); conditions: higher = more signal;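 also: score merges 667nm spot fluorescence with signal-to-noise for antibody binding to printed compounds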
Torsin-1A (Homo sapiens) [8] = target: Torsin-1A (Homo sapiens) (UniProt O14656); test: torsin A binders from cell lysate, primary screen, small-molecule microarray, wild-type, 635/667 nm (AID 1149); conditions: COS7 hTOR1A-WT lysate, 635 nm fluorescence, higher = more signal
Torsin-1A (Homo sapiens) [9] = target: Torsin-1A (Homo sapiens) (UniProt O14656); test: small-molecule binders of mutant TOR1A in lysate, primary screen, cell lysate, small-molecule microarray, COS7 lysate, 635/667 nm fluorescence (AID 1150); conditions: COS7 hTOR1A mutant lysate, 635 nm fluorescence, higher = more signal;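 also: score pools 667 nm emission and signal to noise measuring lysate protein binding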
[10] = tested on: Sonic hedgehog protein (Shh); test: small-molecule binders of Shh protein, primary screen, biochemical, small-molecule microarray, 635/667 nm fluorescence (AID 1151); conditions: small-molecule microarray binding, 635 nm fluorescence; higher = more signal;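 also: Shh protein binding to compounds spotted on small-molecule microarray slides; score combines spot fluorescence intensity with signal-to-noise across triplicate slides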

Streptavidin (Streptomyces avidinii), sequence (P22629 whole entry, looked up): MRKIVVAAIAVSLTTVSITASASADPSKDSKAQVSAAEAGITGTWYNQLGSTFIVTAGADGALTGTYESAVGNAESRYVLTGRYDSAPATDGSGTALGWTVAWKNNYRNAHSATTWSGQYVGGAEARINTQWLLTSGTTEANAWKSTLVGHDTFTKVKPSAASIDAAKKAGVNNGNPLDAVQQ
Torsin-1A (Homo sapiens), sequence (O14656 whole entry, looked up): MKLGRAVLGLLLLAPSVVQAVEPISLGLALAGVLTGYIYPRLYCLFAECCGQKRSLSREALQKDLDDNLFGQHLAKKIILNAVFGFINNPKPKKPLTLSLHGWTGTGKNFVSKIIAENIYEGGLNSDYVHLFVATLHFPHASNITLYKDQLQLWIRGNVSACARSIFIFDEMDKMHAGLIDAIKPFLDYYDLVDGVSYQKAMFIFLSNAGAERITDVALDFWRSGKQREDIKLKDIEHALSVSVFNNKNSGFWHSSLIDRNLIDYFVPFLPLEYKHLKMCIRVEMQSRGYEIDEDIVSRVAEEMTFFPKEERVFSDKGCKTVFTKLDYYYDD

| Structure (SMILES) | composite z-score [1] | z-score [2] | z-score [3] | z-score [4] | z-score [5] | composite z-score [6] | composite z-score [7] | composite z-score (Torsin-1A (Homo sapiens) [8]) | composite z-score (Torsin-1A (Homo sapiens) [9]) | composite z-score [10] |
| --- | --- | --- | --- | --- | --- | --- | --- | --- | --- | --- |
| O=C(O)[C@H]1C[C@H]2C(=O)NCC(=O)N2[C@H]1c1ccc(O)cc1 | -0.0071 | -0.283 (inactive) | -0.642 (inactive) | -0.13 (inactive) | -0.108 (inactive) | -0.54 | -0.168 | 0.562 | -0.0135 | 0.751 |
| Cc1ccc([C@H]2C(C(=O)O)=C[C@@H](C)N2S(=O)(=O)c2ccc(C)cc2)cc1 | -0.144 | -0.501 (inactive) | 0.759 (inactive) | -0.126 (inactive) | 1.32 (inactive) | 0.642 | -0.0509 | -0.948 | -0.465 | -0.945 |
| Cc1ccc(S[C@]2(C(=O)NCCN3CCOCC3)CC(=O)N(Cc3cc(C(F)(F)F)cc(C(F)(F)F)c3)[C@@H]2c2ccc(CO)cc2I)cc1 | -0.314 | -2.42 (inactive) | -0.956 (inactive) | 0.389 (inactive) | -0.0376 (inactive) | -0.71 | -0.183 | -2 | 0.561 | -0.4 |
| COCCOC(=O)N1C(=O)[C@@]2(c3cc(C#CC4(O)CCCCCC4)ccc31)[C@H](C(=O)N1CCCCCCC1)[C@H]1C(=O)O[C@H](c3ccccc3)[C@H](c3ccccc3)N1[C@@H]2c1ccccc1OCCO | 0.647 | -5.2 (inactive) | 0.148 (inactive) | 0.749 (inactive) | -0.551 (inactive) | 1.96 | 1.22 | 0.601 | 1.26 | 1.37 |
| CC1=C2[C@@H](CCc3ccccc3)OB(O)C[C@@H]2n2c(=O)n(-c3ccccc3)c(=O)n2C1 | 0.207 | -0.382 (inactive) | 0.909 (inactive) | 0.402 (inactive) | -0.826 (inactive) | 0.156 | -0.0405 | 0.0316 | 0.111 | 0.724 |
| O=C(O)[C@@]1(Cc2ccccc2)N=C(c2ccc(OCCCO)cc2)O[C@H]1c1ccccc1 | -0.243 | -0.637 (inactive) | -0.622 (inactive) | -0.286 (inactive) | -0.215 (inactive) | -0.28 | 0.166 | -0.184 | 1.4 | 0.422 |
| COC(=O)[C@@]1(Cc2ccc(OC)cc2)[C@H]2c3cc(C(=O)N4CCCC4)n(Cc4cc(F)cc5c4OCOC5)c3C[C@H]2CN1C(=O)c1ccccc1 | 0.605 | -2.5 (inactive) | 0.437 (inactive) | 2.68 (inactive) | 66.7 (active) | 0.699 | 0.423 | 0.442 | 0.996 | -0.673 |
| COC(=O)c1c(CC[C@@H](CO)NC(=O)N[C@@H](Cc2ccccc2)Cn2cc(C3(O)CCCCC3)nn2)oc(C(C)=O)c1C(=O)OC | 0.636 | -5.52 (inactive) | -1.73 (inactive) | 0.512 (inactive) | -1.36 (inactive) | 1.16 | -0.0178 | 0.69 | 0.405 | 1.7 |
| COc1ccc(C(=O)Nc2cccc(CN3C(=O)[C@@]4(O[C@@H](CCn5cc(CCO)nn5)[C@H]([Si](C)(C)c5ccc(OC)cc5)[C@H]4C)c4ccccc43)c2)cc1 | 0.504 | -8.01 (active) | -0.609 (inactive) | 8.36 (active) | -1.29 (inactive) | 0.37 | 0.0184 | 0.503 | 0.347 | 1.72 |
| C=CC(COC(C)=O)NS(=O)(=O)c1ccc(Br)cc1 (stereo not given) | 0.136 | 0.0481 (inactive) | 0.465 (inactive) | 2.39 (inactive) | 1.33 (inactive) | 0.923 | -0.105 | 0.211 | 0.385 | 0.948 |
| O=C1C=CC(=O)[C@@H]2CC(COc3ccccc3)=C3[C@@H](CCc4ccccc4)OB(O)C[C@@H]3[C@H]12 | 0.135 | -2.77 (inactive) | 0.452 (inactive) | 4.76 (inactive) | 4.47 (inactive) | -0.132 | -0.231 | -0.386 | -0.0222 | 1.3 |
| O=C1O[C@@H](c2ccccc2)[C@@H](c2ccccc2)N2[C@@H](c3ccc(OCCO)cc3)[C@]3(C(=O)Nc4ccc(C#CC5=CCCCC5)cc43)[C@@H](C(=O)O)[C@H]12 | 0.411 | -2.22 (inactive) | -0.761 (inactive) | -0.348 (inactive) | 7.68 (inactive) | 1.22 | 0.0895 | 0.0714 | 0.97 | 0.658 |
| COCCOC(=O)N1C(=O)[C@@]2(c3cc(C#CCNC(N)=O)ccc31)[C@H](c1ccccc1OCCO)N1[C@H](c3ccccc3)[C@H](c3ccccc3)OC(=O)[C@H]1[C@@H]2C(N)=O | 0.116 | -0.895 (inactive) | 0.287 (inactive) | 0.802 (inactive) | 5.24 (inactive) | 0.234 | 0.0422 | 0.198 | 0.41 | 1.8 |
| COCC1=C2[C@@H](CCc3ccccc3)OB(O)C[C@@H]2[C@@H]2C(=O)N(Cc3ccccc3)C(=O)[C@@H]2C1 | 0.278 | 0.0597 (inactive) | 1.07 (inactive) | 0.663 (inactive) | -0.0777 (inactive) | 0.0569 | -0.152 | -0.427 | 0.0316 | 0.333 |
